# Target: T1, Methionyl-tRNA synthetase, putative (Leishmania donovani (strain BPK282A1)) (UniProt E9BF75)
# T1 sequence (whole entry): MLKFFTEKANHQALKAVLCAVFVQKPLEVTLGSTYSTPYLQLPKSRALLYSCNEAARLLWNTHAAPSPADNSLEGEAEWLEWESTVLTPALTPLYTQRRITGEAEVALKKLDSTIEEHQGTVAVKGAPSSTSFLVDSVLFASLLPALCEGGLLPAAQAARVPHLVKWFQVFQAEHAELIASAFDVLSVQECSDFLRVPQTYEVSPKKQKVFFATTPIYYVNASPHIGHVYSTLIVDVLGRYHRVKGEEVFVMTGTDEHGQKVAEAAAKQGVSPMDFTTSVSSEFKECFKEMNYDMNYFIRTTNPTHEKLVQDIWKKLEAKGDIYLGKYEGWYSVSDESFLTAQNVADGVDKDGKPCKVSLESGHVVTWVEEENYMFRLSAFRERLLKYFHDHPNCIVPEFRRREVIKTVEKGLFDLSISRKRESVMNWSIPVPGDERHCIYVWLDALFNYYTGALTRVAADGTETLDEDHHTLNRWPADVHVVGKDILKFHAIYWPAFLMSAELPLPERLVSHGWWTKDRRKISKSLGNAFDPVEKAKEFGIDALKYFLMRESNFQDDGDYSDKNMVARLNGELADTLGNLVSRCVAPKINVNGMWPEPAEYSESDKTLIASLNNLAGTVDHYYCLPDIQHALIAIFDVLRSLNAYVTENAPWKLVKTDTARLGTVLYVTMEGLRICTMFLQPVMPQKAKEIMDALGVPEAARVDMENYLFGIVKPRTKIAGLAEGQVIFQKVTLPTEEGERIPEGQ
# Assay: Leishmania donovani Methionine tRNA synthetase (LdMetRS):v7. Dose response assay
# Assay type: functional
# Design: conc 80 nM, time 150 minutes
smiles,measurement,setting,value
CS(=O)(=O)N1CCN(c2ccc3ccc(C(=O)N4CCCC4)cn23)CC1,PXC50,"BOTTOM 0.156945579, HILLSLOPE 1.857683392, MAX_EFFECT 58.30188679, TOP 61.51792395",4.86
same,PXC50,"BOTTOM 4.583304472, HILLSLOPE 3.359740299, MAX_EFFECT 56.16438356, TOP 53.05051886",4.95
Cc1nc(NCCO)c2c3c(sc2n1)CCC3,PXC50,MAX_EFFECT 6.632653061,< 4
same,PXC50,MAX_EFFECT 7.828282828,< 4
Nc1cc(O)c(Cl)cc1Cl,PXC50,MAX_EFFECT 7.034220532,< 3
same,PXC50,MAX_EFFECT 11.44708423,< 3
CCOc1ccc(CN(C)Cc2nc(N)c3c(C)c(C)sc3n2)cc1,PXC50,MAX_EFFECT 7.466666667,< 4
same,PXC50,MAX_EFFECT 8.994708995,< 4
CN(CCO)c1nccc(Nc2ccc(F)c(F)c2)n1,PXC50,MAX_EFFECT 7.663551402,< 4
CCC(=O)N1CCC(c2ncc3c(n2)CCNC3)CC1,PXC50,MAX_EFFECT 1.814058957,< 4
same,PXC50,MAX_EFFECT 14.20560748,< 4
CC(C)N1CCN(c2ccc3ccc(C(=O)NC4CCCC4)cn23)CC1,PXC50,"BOTTOM 0.093, HILLSLOPE 1.274308059, MAX_EFFECT 67.28971963, TOP 100.0",4.24
same,PXC50,"BOTTOM -1.582312145, HILLSLOPE 1.245531895, MAX_EFFECT 64.39909297, TOP 98.29335099",4.24
CCNc1nc(-c2ccc(CC)cc2)cc(C(F)(F)F)n1,PXC50,MAX_EFFECT 8.510638298,< 4
same,PXC50,MAX_EFFECT 9.32642487,< 4
CCn1c(NC(=O)Nc2ccccc2OC)nc2ccccc21,PXC50,MAX_EFFECT 1.111111111,< 4
C[C@H](CO)Nc1ccnc(Cl)n1,PXC50,MAX_EFFECT 5.046728972,< 4
O=C(NC1CCCC1)c1ccc2ccc(N3CCCCC3)n2c1,PXC50,MAX_EFFECT 36.52968037,< 4
same,PXC50,MAX_EFFECT 39.81132075,< 4
COCCNc1nc(CSc2ccccc2)nc2sc(C)c(C)c12,PXC50,MAX_EFFECT 27.86885246,< 4
same,PXC50,MAX_EFFECT 28.34224599,< 4
CS(=O)(=O)N1CCN(c2ccc3ccc(C(=O)NCCN4CCS(=O)(=O)CC4)cn23)CC1,PXC50,"BOTTOM 1.003127248, HILLSLOPE 2.200420441, MAX_EFFECT 73.49177331, TOP 74.60069177",4.88
same,PXC50,"BOTTOM 1.050104582, HILLSLOPE 2.645513549, MAX_EFFECT 70.81339713, TOP 67.22785398",4.94
Cc1cc2c(N3CCN(CCO)CC3)nc(-c3cccnc3)nc2s1,PXC50,MAX_EFFECT 11.05527638,< 4
same,PXC50,MAX_EFFECT 12.53071253,< 4
CS(=O)(=O)N1CCN(CC2OB(O)c3ccccc32)CC1 (configuration not stated),PXC50,MAX_EFFECT 11.13207547,< 4
same,PXC50,MAX_EFFECT 15.06849315,< 4
CNC(=O)CNc1nc(CN2CCCCC2)nc2sc3c(c12)CCC3,PXC50,MAX_EFFECT 7.304785894,< 4
same,PXC50,MAX_EFFECT 12.46819338,< 4
COc1cccc(NC(=O)N2CCOc3ccccc32)c1,PXC50,MAX_EFFECT 19.53578337,< 4
CCNc1nc(-c2ccc(C)cc2)cc(C(F)(F)F)n1,PXC50,MAX_EFFECT 4.797979798,< 4
same,PXC50,MAX_EFFECT 5.102040816,< 4
COc1cccc(-c2cc(C(F)(F)F)nc(N3CCOCC3)n2)c1,PXC50,MAX_EFFECT 8.510638298,< 4
same,PXC50,MAX_EFFECT 10.3626943,< 4
COc1ccc(NC[C@@H](N)CC(C)C)c(Oc2ccc(Cl)cc2)n1,PXC50,MAX_EFFECT 6.560636183,< 4
same,PXC50,MAX_EFFECT 6.651376147,< 4
Cc1nc(N2CCN(c3ncccn3)CC2)c2c3c(sc2n1)CCCC3,PXC50,MAX_EFFECT 19.78609626,< 4
same,PXC50,MAX_EFFECT 20.21857923,< 4
COc1ccccc1NC(=O)Nc1cccc(O)c1,PXC50,MAX_EFFECT 2.803738318,< 4
Clc1cc(Cl)cc(CNCc2ccccn2)c1,PXC50,MAX_EFFECT 45.69789675,< 2.7
CCc1nc(NCCCO)c2cc(CC)sc2n1,PXC50,MAX_EFFECT 1.262626263,< 4
same,PXC50,MAX_EFFECT 8.163265306,< 4
Cc1nc(N2CCC(O)CC2)c2c(-c3cccs3)csc2n1,PXC50,MAX_EFFECT 8.905852417,< 4
same,PXC50,MAX_EFFECT 9.319899244,< 4
Cc1sc2nc(-c3cccnc3)nc(N3CCCC(CO)C3)c2c1C (configuration not stated),PXC50,"BOTTOM 0.693465662, HILLSLOPE 1.473836838, MAX_EFFECT 56.47668394, TOP 100.0",4.07
same,PXC50,"BOTTOM -1.655591932, HILLSLOPE 1.509629481, MAX_EFFECT 54.25531915, TOP 100.0",4.06
Cc1sc2nc(-c3cccnc3)nc(NCCN3CCOCC3)c2c1C,PXC50,MAX_EFFECT 3.015075377,< 4
same,PXC50,MAX_EFFECT 4.668304668,< 4
COCCNc1nc(-c2cccnc2)nc2sc3c(c12)CCCC3,PXC50,MAX_EFFECT 11.84210526,< 4
same,PXC50,MAX_EFFECT 12.5,< 4
OCc1ccc(Cl)cc1Cl,PXC50,MAX_EFFECT 13.11787072,< 3
same,PXC50,MAX_EFFECT 18.35853132,< 3
Cc1cc(C(F)(F)F)nc(CCNc2nc(C)nc3sccc23)n1,PXC50,MAX_EFFECT 8.838383838,< 4
same,PXC50,MAX_EFFECT 11.2244898,< 4
COc1ccccc1NC(=O)Nc1c[n+]([O-])ccc1OC,PXC50,MAX_EFFECT 3.018867925,< 4
O=C(NC1CCCC1)c1ccc2ccc(N3CCOCC3)n2c1,PXC50,"BOTTOM 3.55073469, HILLSLOPE 1.692539638, MAX_EFFECT 59.05660377, TOP 61.76844647",4.9
same,PXC50,"BOTTOM 4.599152337, HILLSLOPE 2.687600256, MAX_EFFECT 55.70776256, TOP 54.83275802",4.96
